Screens from PubChem.
Most compounds without a hit are left out; they make up all but 2.1% or so of the library.
EP2 mod – modulates human prostaglandin E2 receptor EP2 signaling. induction, % at 25 µM. AID 940. 0.83% of 260,000 active. P43116. EP2-expressing cells, cAMP HTRF FRET, PGE2 co-stimulation;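 active = compounds whose cAMP rise, as percent of the full-agonist control response, exceeds 60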;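 note: rat C6 glioma line stably carrying human EP2 under a CMV promoter; the protocol text gives 20 µM as final concentration; 100% = response of wells given 1 µM PGE2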
EP2 antag – blocks the human prostaglandin E2 receptor EP2. AID 1422. C6 glioma cells expressing human EP2, cAMP TR-FRET; cells stimulated with saturating PGE2. P43116. inhibition, % at 25 µM. 0.52% of 260,000 active;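 active = percent inhibition above 40 after rounding to a whole number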;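 note: rat C6 glioma host cells with rolipram phosphodiesterase inhibitor present; the protocol text gives 20 µM as final concentration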
CHT inh – inhibitors of human choline transporter CHT; 0.86% of 310,000 active; AID 488975; CHT-expressing cells, membrane potential dye, choline response; active compounds read low; B-score at 10 µM; Q9GZV3;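 active = B-score over 3 SD under the library average, and starting fluorescence ratio not unusually high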;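 note: choline stimulus applied at its EC90 after an EC20 pre-addition; B-score computed on integrated fluorescence ratio after choline addition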
Target sequence (Q9GZV3 whole entry, looked up): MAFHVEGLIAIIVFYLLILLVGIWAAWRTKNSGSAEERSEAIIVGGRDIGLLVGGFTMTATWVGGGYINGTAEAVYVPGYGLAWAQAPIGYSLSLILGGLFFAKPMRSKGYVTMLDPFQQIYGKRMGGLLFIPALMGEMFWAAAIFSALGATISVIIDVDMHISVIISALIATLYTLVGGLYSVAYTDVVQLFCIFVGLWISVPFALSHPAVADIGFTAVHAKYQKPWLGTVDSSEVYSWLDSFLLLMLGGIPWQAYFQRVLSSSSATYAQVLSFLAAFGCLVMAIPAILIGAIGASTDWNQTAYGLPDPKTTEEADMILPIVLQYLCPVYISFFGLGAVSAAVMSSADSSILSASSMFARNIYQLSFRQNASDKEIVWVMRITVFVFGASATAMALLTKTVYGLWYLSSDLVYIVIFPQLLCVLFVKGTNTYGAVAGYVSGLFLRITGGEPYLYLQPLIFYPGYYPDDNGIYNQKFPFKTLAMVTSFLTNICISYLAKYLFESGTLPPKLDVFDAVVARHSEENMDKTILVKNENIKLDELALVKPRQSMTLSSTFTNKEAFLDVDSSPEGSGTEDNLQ
CHT allo act – allosteric activators of human choline transporter CHT. CHT-expressing cells, membrane potential dye, choline EC20; active compounds read high; LV-AA mutant CHT in HEK293 cells. B-score at 10 µM. 0.49% of 310,000 active;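 active = initial fluorescence not abnormally high and integrated response B-score, plate-corrected, over 3 SD above library mean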
CHT block conf – human CHT inhibition, confirmatory screen. shares compounds with CHT inh. CHT-expressing cells, choline membrane potential dye; LV-to-AA substituted CHT, HEK293 cells. CHT activity remaining % of control (active compounds read low), % at 10 µM. 70% of 2,400 active. AID 493221;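 active = choline transporter activity left, mean of duplicates at 10 µM, below buffer-only control mean minus 3 SD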;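 note: depolarization triggered by choline at its EC90 following an EC20 pre-addition; 0% = hemicholinium-3 full block and 100% = buffer-only control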
HEK293 CHT ctr – counter-screen for CHT inhibitors: effect in parental HEK293 cells. shares compounds with CHT inh. membrane potential dye, choline response; active = decrease or increase beyond buffer ±3SD. membrane potential ratio readout (active if shifted either direction beyond buffer ±3SD; no single direction) at 10 µM. 4% of 2,400 active;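 note: parental cells lack the transporter so any hit is non-specific; ratio is peak minus trough fluorescence over baseline after EC90 choline challenge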
CHT act confirm – human CHT activation, confirmatory screen; shares compounds with CHT allo act; 91% of 2,500 active; activation, % at 10 µM; CHT-expressing cells, membrane potential dye fluorescence (FDSS); % of choline EC20–EC90 response window; HEK293 expressing CHT LV-AA mutant; choline added at its EC20;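 active = primary screen active, with duplicate mean activation above negative control mean plus 3 SD, cut at about 11% in these data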
HEK293 MP dye – counter-screen for CHT activators: effect in parental HEK293 cells | shares compounds with CHT allo act | membrane potential dye fluorescence (FDSS); measured after EC20 choline addition | ratio readout change at 10 µM, hits read low | 62% of 2,500 active | AID 623908;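 active = duplicate-averaged ratio beyond 3 SD from buffer wells, up or down, though filed actives are nearly all decreases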
Starred values were filed as active, the others as inactive.

Results for OCCN(CCCn1c(-c2ccncc2)nc2ccccc21)c1nc(CN2CCCCC2)cs1 ?
CHT inh: inactive; CHT allo act: inactive; CHT act confirm: 59.6*; HEK293 MP dye: -43.9*

What do the screens show for `c1ccc(CNc2nc(-c3ccccc3)nc3ccccc23)cc1`?
CHT inh: inactive; CHT allo act: inactive

What do the screens show for `CC(=O)Oc1ccc(N2C(=O)C3C4C=CC(CO)(O4)C3C2=O)cc1` (stereo unspecified)?
EP2 mod: -0.6; EP2 antag: 17.1; CHT inh: inactive; CHT allo act: inactive

What do the screens show for `Cc1cccc2cc(C#N)c(SCC(=O)N3CCC(C)CC3)nc12`?
EP2 mod: -1.2; EP2 antag: 9.8; CHT inh: inactive; CHT allo act: inactive

How did CCn1ncc(C(=O)NCCc2nc(-c3ccc(C)cc3)n[nH]2)c1C do in these assays?
EP2 mod: 5.3; EP2 antag: 6.6

Results for CCOC(=O)c1c(NC(=O)c2ccco2)sc2c1CCCC2 ?
EP2 mod: 19.8; EP2 antag: 11.2; CHT inh: inactive; CHT allo act: inactive

How did CSc1nc2c(c(=O)[nH]1)CCCC2 do in these assays?
EP2 mod: 0.1; EP2 antag: 13.4; CHT inh: inactive; CHT allo act: inactive

Results for CCCCCCn1c2c(c(=N)c3c1CCC3)CCC2 ?
EP2 mod: 3.6; EP2 antag: 4.7; CHT inh: inactive; CHT allo act: 8.16*; CHT act confirm: 72.1*; HEK293 MP dye: -43.8*

How did CC(C)n1c(=O)n(CC(=O)N2CCC(C(N)=O)CC2)c2cccnc21 do in these assays?
EP2 mod: -11.6

What do the screens show for `N#Cc1c(NC(=O)CCn2cnc3ccccc3c2=O)oc(-c2ccccc2)c1-c1ccccc1`?
EP2 mod: 13.4; EP2 antag: 12.5; CHT inh: inactive; CHT allo act: inactive; CHT act confirm: 4.6; HEK293 MP dye: inactive

What do the screens show for `CCC[N+](CC#CCO)(CC#Cc1ccccc1)CCC`?
EP2 mod: 42.1; EP2 antag: 1.9; CHT inh: inactive; CHT allo act: inactive

How did COC(=O)c1ccc(C2NC(=O)C(=O)/C2=C(\O)c2ccc(OC)c(OC)c2)cc1 (stereo unspecified) do in these assays?
EP2 mod: -33.6; EP2 antag: 5.6

What do the screens show for `COc1ccc(OC)c(NS(=O)(=O)c2ccc(N3CCCC3=O)cc2)c1`?
EP2 mod: -24.8; EP2 antag: 17.1; CHT inh: inactive; CHT allo act: 9.12*; CHT act confirm: 36.8*; HEK293 MP dye: inactive

Results for CCOC(=O)N1CCN(c2c(NCc3ccc(F)cc3)c(=O)c2=O)CC1 ?
EP2 mod: 27.2; EP2 antag: 9.6; CHT inh: inactive; CHT allo act: inactive; CHT act confirm: 3.9; HEK293 MP dye: inactive

Results for COc1cccc(N2CCN(C(=O)CC(C)(C)CC3=NS(=O)(=O)c4ccccc4N3)CC2)c1 ?
CHT inh: -5.54*; CHT allo act: inactive; CHT block conf: inactive; HEK293 CHT ctr: inactive

What do the screens show for `CCN(Cc1ccccc1)S(=O)(=O)c1ccc(S(=O)(=O)NCc2ccc3c(c2)OCO3)cc1`?
EP2 mod: -32.5; EP2 antag: 18.3

Results for Cc1cc([N+](=O)[O-])c(NCCCCCCO)c([N+](=O)[O-])c1 ?
EP2 antag: 6.0; CHT inh: -5.44*; CHT allo act: inactive; CHT block conf: 38.4%*; HEK293 CHT ctr: inactive

How did c1cn(C23CC4CC(CC(C4)C2)C3)cn1 do in these assays?
EP2 mod: 7.2; EP2 antag: 8.5; CHT inh: -13.6*; CHT allo act: inactive; CHT block conf: -3.7%*; HEK293 CHT ctr: inactive

How did Cc1ccn(CCCNC(=O)Cn2nc(C)n3c(cc4sc(C)cc43)c2=O)n1 do in these assays?
EP2 mod: 16.2

How did COc1ccc(-n2nc(C(=O)NCC(=O)NCCCN3CC(C)CC(C)C3)c3ccccc3c2=O)cc1Cl (stereo unspecified) do in these assays?
CHT inh: inactive; CHT allo act: 7.66*; CHT act confirm: 43.1*; HEK293 MP dye: -46.9*

What do the screens show for `CN(Cc1ccccc1)c1ccc(C(CC(N)=O)NC(=O)c2ccc(Br)cc2)cc1[N+](=O)[O-]` (stereo unspecified)?
CHT inh: -6.53*; CHT allo act: inactive; CHT block conf: 70.2%*; HEK293 CHT ctr: inactive

How did N#C/C(=N\Nc1ccc([N+](=O)[O-])cc1)C(N)=S do in these assays?
EP2 mod: -56.6; EP2 antag: 9.1; CHT inh: -9.42*; CHT allo act: inactive; CHT block conf: -9.8%*; HEK293 CHT ctr: inactive

What do the screens show for `CCCC(c1nnnn1C(C)(C)CC)N1CCN(C2CCCC2)CC1` (stereo unspecified)?
EP2 mod: 12.4; EP2 antag: 13.1; CHT inh: inactive; CHT allo act: 8.41*; CHT act confirm: 51.2*; HEK293 MP dye: inactive

How did Cc1ccc(C)c(N2CCN(C3CCCCC3NS(=O)(=O)c3ccccc3)CC2)c1 (stereo unspecified) do in these assays?
CHT inh: inactive; CHT allo act: 6.33*; CHT act confirm: 16.5*; HEK293 MP dye: inactive

What do the screens show for `O=C(O)CC/C(=N\Nc1ccccc1[N+](=O)[O-])c1cccs1`?
CHT inh: -5.67*; CHT allo act: inactive; CHT block conf: 48.1%*; HEK293 CHT ctr: 2.86*

What do the screens show for `Cc1cc(N2CCCC2)c2ccccc2n1`?
EP2 mod: -16.4; EP2 antag: 11.1

Results for CN1CCN(c2nc3c(c(=O)[nH]c(=O)n3C)n2CCSc2nnnn2-c2ccccc2)CC1 ?
EP2 mod: 4.4; EP2 antag: 6.9; CHT inh: inactive; CHT allo act: 8.19*; CHT act confirm: 58.7*; HEK293 MP dye: -67.8*

What do the screens show for `CN(C)c1nc(N)c(C(=O)N=C(N)N)nc1Cl`?
EP2 mod: 34.5; EP2 antag: 16.1; CHT inh: inactive; CHT allo act: 8.73*; CHT act confirm: 55.9*; HEK293 MP dye: -39*

How did COC(=O)Nc1ccc(S(=O)(=O)N2CCC(C(=O)N3CCCC(C)C3)CC2)cc1 (stereo unspecified) do in these assays?
EP2 mod: -11.2; EP2 antag: 9.6; CHT inh: inactive; CHT allo act: inactive

What do the screens show for `CCN(CC)S(=O)(=O)c1ccc(/C=C/C(=O)NC2CCCCC2)cc1`?
CHT inh: -7.05*; CHT allo act: inactive; CHT block conf: 45.6%*; HEK293 CHT ctr: inactive
